# Hit rate of the full screen: of about 310,000 compounds, about 14,000 (4.5%) showed an effect of 50% or more. Effects have a minus sign here. What follows is part of a selection rich in strong results, with near analogues and random picks from the rest.
# Molecular target: human ether-à-go-go-related gene (hERG) potassium channel (human, UniProt Q12809)
# Experiment: primary screen, population patch clamp on CHO cells stably expressing hERG; higher = less effect of the substance
# 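Note: peak tail current of the secondary pulse compared with the same well before compound.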
# human ether-à-go-go-related gene (hERG) potassium channel, sequence (Q12809 whole entry, looked up): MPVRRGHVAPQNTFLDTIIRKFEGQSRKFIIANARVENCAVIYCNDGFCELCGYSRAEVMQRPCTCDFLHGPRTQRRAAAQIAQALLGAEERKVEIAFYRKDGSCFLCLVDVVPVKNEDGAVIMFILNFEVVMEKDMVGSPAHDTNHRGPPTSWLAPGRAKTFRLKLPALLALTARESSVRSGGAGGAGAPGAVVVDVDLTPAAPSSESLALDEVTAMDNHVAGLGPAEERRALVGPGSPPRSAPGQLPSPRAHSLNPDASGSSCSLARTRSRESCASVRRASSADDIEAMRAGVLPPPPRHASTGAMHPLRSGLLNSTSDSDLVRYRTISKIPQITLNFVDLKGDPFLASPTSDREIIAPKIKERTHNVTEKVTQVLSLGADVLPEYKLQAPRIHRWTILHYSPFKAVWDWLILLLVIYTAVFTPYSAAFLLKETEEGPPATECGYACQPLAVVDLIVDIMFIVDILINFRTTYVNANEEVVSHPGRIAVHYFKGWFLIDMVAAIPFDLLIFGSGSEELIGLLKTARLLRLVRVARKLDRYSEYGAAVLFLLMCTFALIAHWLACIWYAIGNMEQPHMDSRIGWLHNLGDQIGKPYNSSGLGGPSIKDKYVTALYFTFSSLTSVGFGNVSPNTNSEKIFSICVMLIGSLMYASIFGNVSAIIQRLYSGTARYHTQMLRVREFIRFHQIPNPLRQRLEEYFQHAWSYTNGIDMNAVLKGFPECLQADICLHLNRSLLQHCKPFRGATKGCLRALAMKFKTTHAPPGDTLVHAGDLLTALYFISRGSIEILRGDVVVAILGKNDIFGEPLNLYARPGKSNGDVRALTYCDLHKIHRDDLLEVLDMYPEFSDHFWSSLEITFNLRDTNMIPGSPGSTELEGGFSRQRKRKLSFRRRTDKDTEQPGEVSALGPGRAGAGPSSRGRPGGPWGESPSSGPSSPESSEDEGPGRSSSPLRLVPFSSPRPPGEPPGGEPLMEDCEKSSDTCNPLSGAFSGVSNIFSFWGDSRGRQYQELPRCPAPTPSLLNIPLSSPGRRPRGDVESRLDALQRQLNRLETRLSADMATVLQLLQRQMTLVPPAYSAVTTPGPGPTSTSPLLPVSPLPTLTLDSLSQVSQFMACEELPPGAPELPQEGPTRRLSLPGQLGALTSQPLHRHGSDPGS
row,SMILES,"hERG current change (%, negative = inhibition) at 10uM"
1,Cc1oc(-c2cc(F)ccc2F)nc1CN1CCCN(C(=O)c2ccco2)CC1,-36.6%
2,Cc1cccc(OCC(=O)N/N=C2/SCC(=O)N2Cc2ccco2)c1,-25.4%
3,CCn1ccnc1CN1CCC(CO)(CCOc2ccccc2)CC1,-8.02%
4,COc1ccc(C(=O)OCC(=O)NCCN2C(=O)CSC2=O)cc1,-1.03%
5,CCOc1ccc(NC(=S)NC(C)C(c2ccccc2)N2CCN(C)CC2)cc1 (stereo not drawn),-58.5%
6,O=C(NCCc1ccccc1)c1ccco1,0.15%
7,CCS(=O)(=O)N1CCN(Cc2ccc([N+](=O)[O-])cc2)CC1.O=C(O)C(=O)O,-44.4%
8,CN(CC(=O)Nc1ccccc1Cl)C(=O)c1ccc(COc2ccccc2)cc1,-12.9%
9,Cc1ccc2c(c1)cc(CN(Cc1cccnc1)C(=O)NCc1ccccc1)c1nnnn12,-75.2%
10,Clc1ccc(-c2ccn[nH]2)cc1,3.54%
11,COC(=O)c1ccccc1NC(=O)c1cc2nc(C3CC3)cc(C(F)(F)F)n2n1,9.42%
12,O=C(CN1CCOCC1)Nc1ncc(Cc2cccc(Cl)c2)s1,-43%
13,COCCCNC(=O)Cn1cnc2sc(C)c(S(=O)(=O)N3CC(C)CC(C)C3)c2c1=O (stereo not drawn),-0.637%
14,COCCCNCC#CCOc1ccc(OC)cc1.O=C(O)C(=O)O,0.922%
15,CCOC(=O)c1ccccc1NC(=O)COC(=O)CN1C(=O)C2CC=CCC2C1=O (stereo not drawn),-2.8%
16,Cc1csc(N)n1,7.04%
17,Cc1nonc1OCCNc1ccc([N+](=O)[O-])c2cccnc12,-18%
18,CCCCCCn1c(SCCOC)nc2c1c(=O)[nH]c(=O)n2C,-59.8%
19,CCc1ccc2[nH]c(=O)c(CN(CCCN3CCOCC3)C(=O)Nc3ccc(Cl)cc3)cc2c1,-65.6%
20,COc1cccc(CSc2nc3nc(C)cc(C)n3n2)c1,-4.72%
21,CN1CCN(S(=O)(=O)c2ccc(Nc3ccc(F)cc3)c([N+](=O)[O-])c2)CC1,-51.3%
22,CCCCN(C)CCNC(=O)c1cc2c(-c3cccc(OC)c3)nn(C)c2s1,-49.5%
23,Br.Cn1c(=N)n(CC(=O)c2ccc(F)cc2)c2ccccc21,-23.2%

row,SMILES,"hERG current change (%, negative = inhibition) at 10uM"
1,Cl.Fc1ccccc1COc1ccc(Br)cc1CNCC1CCCO1 (stereo not drawn),-68.3%
2,CCOc1cccc(CN2CCCC(C(=O)Nc3cccc(-n4cccn4)c3)C2)c1 (stereo not drawn),-56.3%
3,CCc1ccc2nc(NC(=O)Cn3cnc4ccccc4c3=O)sc2c1,9.75%
4,COc1cccc(NC(=O)CSc2nc3scc(C)c3c(=O)[nH]2)c1,10.5%
5,COc1ccc(S(=O)(=O)N(CCN2CCOCC2)Cc2cc(OC)ccc2OC)cc1,-10.7%
6,CC(=O)N1CCCN(Cc2cn(-c3ccc(C)cc3)nc2-c2cccc(C)c2)CC1,-43%
7,CN(C)/C=N/c1sccc1C(N)=O,6.62%
8,Cc1cc(C)nc(SCc2nnc(SCC#N)n2-c2cccc(Cl)c2)n1,-17.6%
9,CCCC(C(=O)OCCN(CC)CC)(c1ccccc1)c1ccccc1.Cl,-53.9%
10,O=S(=O)(N1CCCCC1)N1CCN(c2cc(Cl)ccc2Cl)CC1,15.2%
11,CCN(CC)S(=O)(=O)c1cccc(C(=O)NCC(=O)OCC(=O)NCc2ccccc2)c1,-7.41%
12,Cc1ccc(C)c(CSc2ncccc2C(=O)O)c1,6.29%
13,Cn1ncc(Br)c1C(=O)NC1CCCC1,24.1%
14,NC(=O)CN1C(=O)C(=O)N(Cc2ccccc2Cl)C1=O,8.45%
15,COc1ccccc1C(=O)COC(=O)CSC(C)C(=O)Nc1cc(C)on1 (stereo not drawn),-13.7%
16,O=C(Nc1ccc(S(=O)(=O)N2C[C@@H]3C[C@@H](C2)c2cccc(=O)n2C3)cc1)c1ccc(F)cc1,-2.39%
17,O=C(Cn1ccc(C(F)(F)F)n1)Nc1cccc(S(=O)(=O)N2CCCCC2)c1,-60.5%
18,Cc1cc(C(=O)N2CCN(C/C=C/c3ccccc3)CC2)no1,-14.5%
19,CCOC(=O)c1c(NC(=S)N2CCCCC2)sc2c1CCN(C(=O)OCC)C2,-1.16%
20,COC(=O)c1sccc1Oc1ccc(F)cc1[N+](=O)[O-],1.74%
21,O=C(CN1CCN(S(=O)(=O)c2ccc(F)cc2)CC1)NCc1cccs1,-32.1%
22,CCn1cc(C(=O)O)c(=O)c2cc(F)c(N/N=C/c3ccccc3)cc21,-27.2%
